Hit rate of the full screen: of about 290,000 compounds, about 3,000 (1%) were called active. This is one part of a sample in which actives are shown more often than they occur. The rule behind the calls is not given here.

This is an account of results in PubChem BioAssay AID2014 (Sanford-Burnham Center for Chemical Genomics, 2009).

This test addresses Polyadenylate-binding protein 1 (Homo sapiens) (UniProt P11940). As to the kind of experiment: blockers of PABP interaction with poly(A) – biochemical, fluorescence polarization, uHTS, primary screen (AID 2014).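 Note: calls also rest on retests at 20 µM and on dose response follow-up.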 To be noted: PABP-poly(A) RNA binding, stronger effect = higher value. (In general: Polarisation of emitted light reports the rotation of a fluorescent probe.)

Polyadenylate-binding protein 1 (Homo sapiens), sequence (P11940 whole entry, looked up): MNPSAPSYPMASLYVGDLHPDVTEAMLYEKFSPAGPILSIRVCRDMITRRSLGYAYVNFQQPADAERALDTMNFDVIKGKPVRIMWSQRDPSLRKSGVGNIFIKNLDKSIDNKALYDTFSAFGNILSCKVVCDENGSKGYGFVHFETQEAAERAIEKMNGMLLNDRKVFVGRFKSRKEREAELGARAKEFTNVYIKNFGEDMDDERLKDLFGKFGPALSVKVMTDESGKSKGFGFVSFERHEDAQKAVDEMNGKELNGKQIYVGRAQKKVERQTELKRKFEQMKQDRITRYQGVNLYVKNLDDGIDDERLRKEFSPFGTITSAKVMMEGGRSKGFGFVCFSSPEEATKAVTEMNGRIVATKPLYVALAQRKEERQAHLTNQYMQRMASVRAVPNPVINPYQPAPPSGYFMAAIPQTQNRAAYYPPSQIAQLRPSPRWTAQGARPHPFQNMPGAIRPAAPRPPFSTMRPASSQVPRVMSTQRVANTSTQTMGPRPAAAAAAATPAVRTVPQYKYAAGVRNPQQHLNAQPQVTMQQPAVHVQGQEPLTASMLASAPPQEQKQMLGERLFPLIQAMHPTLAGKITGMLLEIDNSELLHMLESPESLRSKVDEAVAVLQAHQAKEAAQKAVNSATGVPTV

With `CC1(C)CC(=O)C(C2c3ccccc3S(=O)(=O)c3ccccc32)C(=O)C1`, the inhibition (commonly the relative decrease from the control value, in per cent) (at 35 µM) is 62.9% (active). Still for that read-out and setting: to `CC(C)c1ccc(C(=O)NCCCc2ccccc2)cc1` belongs -0.9% (inactive); to `CCc1ccc(CNC(=O)C2CCN(c3nnc(C)c4c(C)n(-c5ccc(C)cc5)nc34)CC2)cc1`, -22.4% (inactive). As for `Fc1ccccc1CNC(=S)Nc1ccc(Cl)cc1`, the inhibition reads like this: (at 35 µM) 59.1% (active); (confirmation repeats, at 20 µM) 83%. For `CN(C(=O)c1c(Cl)cnn1C)C12CC3CC(CC(C3)C1)C2`, the inhibition reads like this: (at 35 µM) 86.8% (active); (confirmation repeats, at 20 µM) 75%. In the case of `C[C@@H]1CC[C@@]2(OC1)O[C@H]1C[C@H]3[C@@H]4CC=C5C[C@@H](O)[C@H](O)C[C@]5(C)C4CC[C@]3(C)[C@H]1[C@@H]2C` (some centres undefined), the inhibition (at 35 µM) was 7.2% (inactive). The same measure, in the same setting: next, `Cn1c(=O)n(C)c2cc(C(=O)Nc3ccc4c(c3)OCO4)ccc21`: 9.8% (inactive); `CCC(=O)Nc1ccc(S(=O)(=O)Nc2c(NC)c3ccccc3oc2=O)cc1`: 0.6% (inactive); `Cc1cccc(C(=O)N2CCCC(Nc3ccc(C(C)C)cc3)C2)n1` (centres undefined): 6.3% (inactive). On to `COc1ccc(OC)c(Nc2nc(-c3ccc(O)c(O)c3)cs2)c1`, for which the inhibition (at 35 µM) is 88.7% (active). In the case of `O=C(CCN1CCCO1)N1CCCC(N2CCN(c3cccc(C(F)(F)F)c3)CC2)C1` (centres undefined), the inhibition (at 35 µM) was -17.5% (inactive). As for `COC(=O)CCCC1=CC2=C(c3ccccc3)C(=O)C(C)(OC(=O)C3CCCC3)C(=O)C2=CN1c1ccc(OC)cc1` (centres undefined), the inhibition (at 35 µM) was 12.6% (inactive).

Take `CCOc1ccc(S(=O)(=O)Nc2ccc(OC)nc2)cc1`: where the note is “at 35 µM”, the inhibition is 9.7% (inactive).

As to `Cc1ccc(N(Cc2cc(=O)[nH]c3ccccc23)C(=O)CCl)cc1`, where the note is “at 35 µM”, the inhibition was 3% (inactive).

Take `O=S(=O)(c1ccc(F)cc1)N1CC=C(c2ccccc2)CC1`: where the note is “at 35 µM”, the inhibition was 4.6% (inactive). For `O=C1CC(N2CCN(c3ccc(F)cc3)CC2)C(=O)N1c1ccccc1` (centres undefined), for the setting “at 35 µM”, the inhibition is 48.8% (inactive). In the case of `Cc1cc(Cl)c2oc(C(=O)NC(C)c3ccncn3)c(C)c2c1` (centres undefined), the inhibition (at 35 µM) was -10% (inactive). The same measure, in the same setting: to `CSc1ccc(/C=N/N2CCN(Cc3ccccc3Cl)CC2)cc1` belongs 3.3% (inactive); to `CCC(=O)N1CCCc2ccccc21`, 59.1% (active); to `CC(=O)Nc1ccc(NC(=O)CN2C(=O)COc3ccc(S(=O)(=O)N4CCCCC4)cc32)cc1`, 0% (inactive).

Regarding `CCOc1ccc(N=Cc2c(O)n(-c3cccc(C)n3)c(=O)c3ccccc23)cc1`, for the setting “at 35 µM”, the inhibition is -1.3% (inactive). Same read-out and setting: next, `COc1ccc(-c2csc(NC3OC(=O)c4ccccc43)n2)cc1` (centres undefined): -0.5% (inactive). On to `CCN(CC)c1ccc(/C=N/Nc2nc(C)cc(=O)[nH]2)cc1`, for which the inhibition (at 35 µM) is -2.5% (inactive). On the same count and under the same terms, next, `Cc1cccc(OCC(=O)NC2CC(C)(C)NC(C)(C)C2)c1`: 6.7% (inactive); `Cc1cc(/C=N/Nc2ccc([N+](=O)[O-])cn2)c(C)n1-c1cccc(C(=O)O)c1`: 50.3% (active); `O=C(N/N=C/c1cccc([N+](=O)[O-])c1)c1ccncc1`: -0.6% (inactive). Still for that read-out and setting: next, `CCc1c(C)nc2cc(-c3cccs3)[nH]n2c1=O`: 3.2% (inactive); `CCCc1ccc(OCCNC(=O)c2ccccc2Br)cc1`: 1.2% (inactive). On the same count and under the same terms, next, `CCCn1c(C)cc(/C=C(\C#N)C(=O)OCC(=O)Nc2cc(OC)c(OC)c(OC)c2)c1C`: -0.7% (inactive); `Cc1c(CCC(=O)O)c(=O)oc2cc3occ(-c4ccccc4)c3cc12`: 32.6% (inactive).

On to `COc1cccc(CC(=O)Nc2nc(-c3ccc(OC)c(OC)c3)cs2)c1`, for which the inhibition (at 35 µM) is 3.9% (inactive). The same measure, in the same setting: next, `COC(=O)c1cnn2c(C(F)(F)F)cc(-c3ccco3)nc12`: 23.9% (inactive); `CC(C)(C)C(=O)OCc1nc(-c2ccc(O)c(O)c2)cs1`: 10% (inactive). Regarding `NC(=O)c1c(NC(=O)CSc2nnc(-c3ccco3)n2N)sc2c1CCCC2`, the inhibition by setting is: (at 35 µM) 43.3% (active); (confirmation repeats, at 20 µM) 90.6%.

Take `NS(=O)(=O)c1cccc(NC(=O)CC23CC4CC(CC(Br)(C4)C2)C3)c1`: for the setting “at 35 µM”, the inhibition was -11.5% (inactive). With `Cc1ccc(C(=O)NCC(=O)NCc2cc(=O)n(C)c(=O)n2C)cc1`, for the setting “at 35 µM”, the inhibition is 1.4% (inactive). Take `Cc1cc(C)n(CCC(=O)N2CCN(S(=O)(=O)c3ccc(C)c(C)c3)CC2)n1`: the inhibition (at 35 µM) is -7.6% (inactive).

Turning to `Cc1nc(N)nc(SCc2ccc([N+](=O)[O-])cc2)c1N`, for the setting “at 35 µM”, the inhibition is 7.3% (inactive). On to `O=C(/C=C/c1ccc(Cl)cc1Cl)c1cccnc1`, for which the inhibition (at 35 µM) was -1% (inactive).

`CCN(CCCNC(=O)c1ccc2c(c1)NC(=O)CN2C)c1cccc(C)c1`: the inhibition (at 35 µM) was 0.9% (inactive).

`COc1ccccc1/C=C/C(=O)NC1CC2CCC1C2` (centres undefined): the inhibition (at 35 µM) was 13.8% (inactive). The same measure, in the same setting: next, `O=C(NCCN1CCOCC1)c1ccc(/C=C2\Sc3ccccc3N(Cc3ccc(F)cc3)C2=O)cc1`: -1.5% (inactive).

With `COc1ccc(Cc2nc3ccc(C(=O)NCC4CCOCC4)cc3o2)cc1OC`, the inhibition (at 35 µM) is 11.1% (inactive). Regarding `Cc1ccc(N=C2NC(=O)/C(=C/C=C/c3ccco3)S2)cc1C`, the inhibition is, setting by setting: (at 35 µM) -2.9% (active); (confirmation repeats, at 20 µM) 92%.

With `CN1CCc2c(sc3c2c(NCc2ccco2)nc2nnnn23)C1`, the inhibition (at 35 µM) was 94.1% (active). On to `COc1ccc(-c2ocnc2C(=O)Nc2ccc3c(c2)CCC3)cc1`, for which, where the note is “at 35 µM”, the inhibition is 5.3% (inactive). Still for that read-out and setting: to `Nc1nc(-c2ccccc2)cc(-c2ccccc2)n1` belongs 9.3% (inactive). With `Cc1ccccc1NC(=O)CN1C(=O)N/C(=C\c2cccn2-c2cccc(C(=O)O)c2)C1=O`, the inhibition (at 35 µM) is 82.4% (inactive) and the inhibition (confirmation repeats, at 20 µM) amounted to 24.9%. On to `c1coc(-c2nc3nc4ccccc4n3nc2-c2ccco2)c1`, for which, under “at 35 µM”, the inhibition was 63.7% (active). On the same count and under the same terms, next, `COc1ccc(O)c(C(=O)c2cnc3c(c2)c(-c2ccc(F)cc2)c(C#N)c(=O)n3C)c1`: 7.5% (inactive); `COCCNC(=O)C(c1ccc(C)cc1)N(C(=O)CCC(=O)Nc1ccccn1)c1cccc(C)c1` (centres undefined): -1.8% (inactive); `Cn1cc(CNC(=O)c2ccc(OC3CCN(Cc4ccccn4)CC3)cc2)cn1`: 9.6% (inactive). For `COc1cccc(C(=O)N/N=C(\C)c2cccc(NC(=O)c3ccc(F)cc3)c2)c1OC`, the inhibition (at 35 µM) was -0.8% (inactive). As to `C=CCn1c(SCc2ccccc2)nc2c1c(=O)[nH]c(=O)n2C`, the inhibition (at 35 µM) is -1.9% (inactive). `Cc1ccc(S(=O)(=O)NC(=O)c2cccc(C)c2)cc1`: the inhibition (at 35 µM) is 4.3% (inactive). For `O=C(NCCCn1ccnc1)C(=O)NCC1OCCN1S(=O)(=O)c1cc(F)ccc1F` (centres undefined), where the note is “at 35 µM”, the inhibition was 58.4% (active). On the same count and under the same terms, next, `COCC(=O)N1CCc2ccc(NC(=O)c3ccccc3Cl)cc2C1`: 9.8% (inactive).

`CCn1nnnc1SCC(=O)Nc1ccc(N(C)C)cc1`: the inhibition (at 35 µM) was 1.4% (inactive). Turning to `Cc1cc(=O)oc(C)c1C(=O)Nc1cnc2ccccc2c1`, where the note is “at 35 µM”, the inhibition is 104% (active).

For `O=C(Nc1ncc2c(n1)CC(c1ccco1)CC2=O)c1ccc(Cl)cc1` (centres undefined), the inhibition (at 35 µM) was 65.9% (active). Same read-out and setting: to `COc1ccc2cc(C(=O)NCC3CCCO3)[nH]c2c1` (centres undefined) belongs 0.3% (inactive); to `CCOC(=O)c1ccc(NC(=O)c2ccc(NC(=O)C3CCCO3)cc2)cc1` (centres undefined), -0.4% (inactive); to `CN(C(=O)CN1C(=O)S/C(=C\c2ccccc2F)C1=O)C1CCS(=O)(=O)C1` (centres undefined), 11.1% (inactive). Regarding `COc1cc(/C=C(/NC(=O)c2ccccc2)C(=O)Nc2cccc(O)c2)c([N+](=O)[O-])cc1OC`, where the note is “at 35 µM”, the inhibition was -0.9% (inactive). Take `Cc1ccc(-n2c(O)c(C=Nc3ccc(S(=O)(=O)Nc4ncccn4)cc3)c3ccccc3c2=O)cc1C`: the inhibition reads like this: (at 35 µM) -8.1% (active); (confirmation repeats, at 20 µM) 94.9%.

As to `Cc1c(-c2ccccc2)cn2c1-c1ccc(C)n1CC2`, the inhibition (at 35 µM) was 88.3% (active). Same read-out and setting: to `COc1ccc(NC(=O)CCN2C(=O)/C(=C/c3ccc4c(c3)OCO4)SC2=S)cc1` belongs 28.4% (inactive); to `CC1CSc2nnc(CCc3ccccc3)n21` (centres undefined), -2.9% (inactive); to `COc1cc(NC(=O)C2=C(C)OCCS2)c(Cl)cc1C(=O)NCCN1CCN(C)CC1`, -8% (inactive).

As to `COc1cc(OC)cc(C(=O)NCCSCc2ccc(Cl)cc2)c1`, under “at 35 µM”, the inhibition is -3.9% (inactive). For the molecule `O=C(CCCN1C(=O)/C(=C/c2ccccc2)SC1=S)Nc1ccc(O)cc1`, the inhibition (at 35 µM) was -7.7% (inactive). The same measure, in the same setting: next, `CCOC(=O)C(C)Sc1nnc(CSc2nc3nc(C)cc(C)n3n2)o1` (centres undefined): 2.5% (inactive); `COc1ccc(OC)c(-n2nnnc2SCC(=O)Nc2cc(C)ccc2OC)c1`: 2.6% (inactive). On the same count and under the same terms, next, `Cc1ccc2[nH]c3c(c2c1)CN(C(=O)CN1CCN(c2ccccc2)CC1)CC3`: 90.5% (active). Still for that read-out and setting: next, `Cc1ccc(/C=C/C(=O)Nc2cc(S(=O)(=O)N3CCCCCC3)ccc2OCC(F)(F)F)o1`: -0.3% (inactive); `C/C(=N\Nc1nncc2ccccc12)c1ccc(Cl)c([N+](=O)[O-])c1`: 2% (inactive). With `NC(=O)c1c(NC(=O)CSc2nc(N)cc(=O)[nH]2)sc2c1CCCC2`, the inhibition (at 35 µM) is 9.6% (inactive).

As for `COc1ccccc1C(=O)Nc1ccnn1C1CCN(C(=O)C(C)(C)C)CC1`, the inhibition (at 35 µM) is 8.7% (inactive). On the same count and under the same terms, next, `Cc1ccc(S(=O)(=O)N(CC(=O)NCc2ccco2)c2ccccc2C)cc1`: 3% (inactive). Still for that read-out and setting: to `COc1cccc(NC(=S)NCc2ccco2)c1` belongs 3.2% (inactive); to `COc1ccccc1N1CCN(S(=O)(=O)c2ccc(Cl)cc2)CC1`, -9.7% (inactive); to `Cc1cccc(C)c1N1C(=O)CN(Cc2ccccc2)C1=S`, 8.2% (inactive).

For `Cn1c(N)cc(-c2ccc(F)cc2)c(C#N)c1=O`, the inhibition runs as follows: (at 35 µM) 59.1% (active); (confirmation repeats, at 20 µM) 69.9%. Consider `COc1cc2c(cc1O)[C@H](Cc1ccc(Oc3cc(C[C@@H]4NCCc5cc(OC)c(O)cc54)ccc3O)cc1)NCC2`, for which the inhibition by setting is: (at 35 µM) 0.1% (active); (confirmation repeats, at 20 µM) 91.3%. For `COc1ccc(C(C)=O)cc1CSc1nc2nc(C)cc(C)n2n1`, where the note is “at 35 µM”, the inhibition was -7.3% (inactive).

`CCCS(=O)(=O)N1CCN=C1SCc1cccc(F)c1`: the inhibition (at 35 µM) is -1.7% (inactive).

As to `Cc1cccc(NC(=O)c2sc3nc(N4CCOCC4)c4c(c3c2N)CCCC4)c1`, the inhibition (at 35 µM) was 4.1% (inactive).

As to `Cc1c(-c2ccccc2)nc(N)c(C#N)c1-c1cccs1`, for the setting “at 35 µM”, the inhibition was -3.2% (inactive). The same measure, in the same setting: next, `O=C(NCC(=O)N1CCN(c2ncc(C(F)(F)F)cc2Cl)CC1)c1ccc(Br)o1`: 3.4% (inactive); `Cc1ccc(C(=O)OC2CCCN(C)C2)cc1` (centres undefined): -1.5% (inactive). On to `O=C(COC(=O)CCC(=O)c1cccs1)NCc1ccco1`, for which the inhibition was 35.9% (inactive) (at 35 µM) and 32.9% (confirmation repeats, at 20 µM). For `CN1CCCC(OC(=O)COc2ccc(Br)cc2)C1` (centres undefined), the inhibition by setting is: (at 35 µM) 0.4% (active); (confirmation repeats, at 20 µM) 55%.

Regarding `O=C(CC12CC3CC(CC(C3)C1)C2)NCc1ccco1`, the inhibition (at 35 µM) is -13.1% (inactive). Take `CCN(CC(=O)NCc1ccco1)S(=O)(=O)c1ccc(F)cc1`: the inhibition (at 35 µM) was -5.2% (inactive).
